Reference: PMC4336329 (PLoS ONE, 2015)
The whole screen tested about 310,000 compounds, of which about 14,000 (4.5%) showed an effect of 50% or more. Effects have a minus sign here. The sample holds strong results, similar compounds and a random draw of the others, so the mix is not that of the screen.

Molecular target: human ether-à-go-go-related gene (hERG) potassium channel (human, UniProt Q12809)
Assay: primary screen, population patch clamp on CHO cells stably expressing hERG; higher = less effect of the substance
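Note: peak tail current of the secondary pulse compared with the same well before compound.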

human ether-à-go-go-related gene (hERG) potassium channel, sequence (Q12809 whole entry, looked up): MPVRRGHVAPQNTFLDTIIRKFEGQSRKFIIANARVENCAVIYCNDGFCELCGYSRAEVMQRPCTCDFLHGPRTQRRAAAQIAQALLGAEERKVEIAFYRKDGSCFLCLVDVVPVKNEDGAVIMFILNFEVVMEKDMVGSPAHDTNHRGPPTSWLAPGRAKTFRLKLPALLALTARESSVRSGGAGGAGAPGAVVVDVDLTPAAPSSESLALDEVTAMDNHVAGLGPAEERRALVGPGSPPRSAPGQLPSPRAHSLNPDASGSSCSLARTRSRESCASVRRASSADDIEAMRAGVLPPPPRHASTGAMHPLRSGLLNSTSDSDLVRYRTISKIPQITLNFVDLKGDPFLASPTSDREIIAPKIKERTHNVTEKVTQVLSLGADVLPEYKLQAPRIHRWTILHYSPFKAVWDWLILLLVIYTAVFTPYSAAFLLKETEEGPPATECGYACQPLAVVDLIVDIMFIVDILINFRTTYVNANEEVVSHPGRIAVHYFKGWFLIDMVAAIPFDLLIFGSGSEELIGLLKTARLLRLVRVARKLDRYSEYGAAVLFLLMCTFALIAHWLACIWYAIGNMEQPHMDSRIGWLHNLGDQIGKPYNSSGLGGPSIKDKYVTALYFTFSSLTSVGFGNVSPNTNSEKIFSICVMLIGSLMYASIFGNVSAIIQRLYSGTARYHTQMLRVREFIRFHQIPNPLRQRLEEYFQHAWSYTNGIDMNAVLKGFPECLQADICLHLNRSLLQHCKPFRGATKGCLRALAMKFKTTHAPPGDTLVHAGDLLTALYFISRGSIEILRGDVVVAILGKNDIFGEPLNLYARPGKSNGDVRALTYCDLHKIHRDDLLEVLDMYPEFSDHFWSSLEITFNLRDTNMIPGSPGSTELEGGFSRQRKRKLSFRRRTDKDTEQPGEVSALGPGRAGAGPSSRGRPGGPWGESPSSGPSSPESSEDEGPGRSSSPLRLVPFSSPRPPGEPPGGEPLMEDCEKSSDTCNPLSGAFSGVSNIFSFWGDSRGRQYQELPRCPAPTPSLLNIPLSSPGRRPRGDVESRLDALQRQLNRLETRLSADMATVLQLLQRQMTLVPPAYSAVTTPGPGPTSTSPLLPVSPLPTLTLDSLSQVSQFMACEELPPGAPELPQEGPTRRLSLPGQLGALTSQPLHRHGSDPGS

| SMILES | hERG current change (%, negative = inhibition) at 10uM |
| --- | --- |
| COc1ccc(S(=O)(=O)N(CC(=O)N2CCOCC2)c2ccc(F)cc2)cc1OC | 10.7% |
| Cn1c(NCc2cccc(Br)c2)nc2ccccc21 | -22.2% |
| O=C(c1ccccc1)c1cc(-c2ccccn2)c(N2CCOCC2)s1 | -29.4% |
| Cc1ccccc1NC(=O)NC1(C(=O)N2CCCC2)CCCCC1 | 9.33% |
| O=C(CNC(=O)c1cccs1)NCC(=O)OCc1ccc(Cl)cc1 | -17.5% |
| Cn1c(=O)n(Cc2ccccc2Br)c2ccccc21 | -10.3% |
| FC(F)Oc1ccccc1/C=N/Nc1nc2ccccc2o1 | 33.5% |
| COc1cc(OC)cc(C(=O)OCC(=O)NCCCc2ccccc2)c1 | 12.2% |
| O=C(COC(=O)c1cc([N+](=O)[O-])ccc1N1CCOCC1)c1ccc(F)cc1 | -55.9% |
| CCOC(=O)N1CCN(C(=O)c2cc3cc(OC)c(OC)cc3[nH]2)CC1 | 5.96% |
| O=c1nc2ccc(Cl)cn2c2ccc(S(=O)(=O)N3CCCCC3)cc12 | -0.392% |
| CC1CCC2(CC1)NC(=O)N(CC(=O)Nc1cccc(C#N)c1)C2=O (stereo not shown) | 9.8% |
| COCC(C)NC(=O)CSc1ncnc2sc(-c3ccccc3)cc12 (stereo not shown) | -10.1% |
| COc1ccc(-c2cc(C(=O)N3CC4(C)CC3CC(C)(C)C4)no2)cc1OC (stereo not shown) | -20.1% |
| COc1ccc(OC)c(CN2CCN(C(=O)c3cccc4ccccc34)CC2)c1.O=C(O)C(=O)O | -2.37% |
| COc1nc(OC)nc(N2CCC(C(=O)NCc3ccco3)CC2)n1 | -18.3% |
| COC(=O)c1cc(C(=O)N2CCOCC2)cc([N+](=O)[O-])c1 | 21.7% |
| O=C(NCCc1ccc(Cl)cc1)C1CCCN(S(=O)(=O)N2CCCCCC2)C1 (stereo not shown) | -18.7% |
| CCOC(=O)c1ccc(NC(=S)NCCc2ccccc2)cc1 | 4.14% |
| O=C(/C(C=Nc1ccc(Br)cc1)=C(/O)c1ccco1)C(F)(F)F | -52.6% |
| CCc1ccc(OCC(=O)NCCN(C)C)c(Br)c1 | -58.4% |
| CCC(C)NC(=O)c1ccccc1NC(=O)Nc1ccccc1 (stereo not shown) | 3.24% |

| SMILES | hERG current change (%, negative = inhibition) at 10uM |
| --- | --- |
| CCCn1c(N)c(Sc2ccc(Cl)cc2)c(=O)n(CCC)c1=O | -43.3% |
| CCCCN(CCCNC(=O)CN1C(=O)COc2ccc(S(=O)(=O)N3CCC(C)CC3)cc21)Cc1ccccc1 | -76.6% |
| CCOC(=O)N1CCN(c2c(NCc3ccccc3OC)c(=O)c2=O)CC1 | 0.238% |
| C/C(=N\Nc1ccccn1)c1ccc(OC(F)F)cc1 | -71.3% |
| Cc1cccc(NC(=O)N(Cc2cc3cc(C)ccc3[nH]c2=O)CC2COCCO2)c1 (stereo not shown) | 6.43% |
| COc1ccccc1CC(NC(C)=O)C(=O)NC1CCN(C(=O)Nc2ccccc2F)CC1 (stereo not shown) | 28.3% |
| COc1ccc(/C=N/NC(=O)c2cc(C)n(-c3ccccc3)c2C)cc1OC | -53.2% |
| O=C(NC1CCCC1)c1cc(-c2ccc(Cl)cc2Cl)on1 | 7.16% |
| O=C(NCc1ccc(F)cc1)C1CCN(C(=O)NCc2ccccc2)CC1 | 6.31% |
| Cc1cc(=O)oc2cc(NC(=O)c3ccccc3Cl)ccc12 | 28% |
| COc1ccc(C(CC(=O)c2ccccc2)S(=O)(=O)c2ccc(C)cc2)cc1 (stereo not shown) | 12.8% |
| COc1cc(CCCN2C(=O)C(=O)NC[C@@H]2CC2CCCCC2)cc(OC)c1OC | 4% |
| Cc1cc(=O)n2nc(N3CCCC(C(=O)N4CCN(C)CC4)C3)sc2n1 (stereo not shown) | -7.39% |
| O=C(NC1CCS(=O)(=O)C1)/C(=C\c1ccccc1)NC(=O)c1ccccc1 (stereo not shown) | -11% |
| O=C(CN1C(=O)C2C3C=CC(C4CC34)C2C1=O)Oc1ccccc1 (stereo not shown) | 0.512% |
| C[C@@H](CSc1ccc(Br)cc1)CN1CC[C@H](O)CCC1=O | -12% |
| CCOc1ccc(N2C=Nc3ccc(OCC)cc3C2)cc1 | -63.9% |
| O=C(CCC(=O)N1CCCc2ccccc21)N1CCN(S(=O)(=O)c2ccccc2)CC1 | -9.26% |
| CCOc1ccccc1N1CCN(C(=O)CNC(=O)c2ccc(OC)c(OC)c2)CC1 | 11.9% |
| OCCC1CN(Cc2cc3c(cc2Cl)OCO3)CCN1C1CCCC1 (stereo not shown) | -50.8% |
| Cc1cc(C)cc(N2CCCC2=O)c1 | 16.3% |
